A selection: hits, their analogues and other compounds. The true share with any hit is near 12%.
PI5P4Ka inh: qHTS for Inhibitors of phosphatidylinositol 5-phosphate 4-kinase (PI5P4K); Phosphatidylinositol 5-phosphate 4-kinase type-2 alpha (Homo sapiens), P48426; hit rate 1.2% among 330,000; PI5P4Kalpha enzyme, ADP-Glo luminescence, 60 min; stronger effect = lower value; max response, %; active = max response of -50% or lower; inconclusive = between -30% and -50%; inactive = -30% or higher; also: value at the top dose of about 77 µM
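ADP-Glo luminescence end-point read after a 60 min room-temperature kinase reaction of PI5P4Kalpha plus substrate, initiated with ATP at 5 microM final. Buffer: 0.038 M HEPES pH 7.4, EGTA, 0.1% CHAPS, 5% DMSO.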
BAZ2B block: qHTS Assay for Inhibitors of BAZ2B. AlphaScreen BAZ2B-H3K14Ac peptide displacement. Potency, µM (top dose mostly 114 µM), most hits filed as inhibitors. AID 504333, 2011. hit rate 4.4% among 360,000. Bromodomain adjacent to zinc finger domain protein 2B (Homo sapiens), Q9UIF8; also: nearly all actives have a fitted effect of over 60% in size
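BAZ2B (50 nM) with biotin-H3(5-23)K14Ac peptide (50 nM) in PBS pH 7.4, 0.01% Tween-20, preformed 30 min, then compound 30 min at room temperature; top concentration 110uM. AlphaScreen streptavidin donor/nickel chelate acceptor beads (10 ug/mL final), 20 min dark, signal read.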
G9a block: qHTS Assay for Inhibitors of Histone Lysine Methyltransferase G9a; Histone-lysine N-methyltransferase EHMT2 (Homo sapiens), Q96KQ7; G9a H3K9 monomethylation, AlphaScreen, 2 h; Potency, µM (top dose mostly 102 µM), hits mostly inhibitors; hit rate 8.8% among 350,000; AID 504332, 2011; also: nearly all actives have a fitted effect of over 75% in size
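G9a (20 nM) was preincubated 15 min with compound, then reacted 2 h at room temperature with 500 nM biotin-H3K9 peptide and 20 µM SAM. Monomethyl-H3K9 detected by AlphaScreen using anti-H3K9me1 antibody.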
PLK1 PBD inh: qHTS for Inhibitors of PLK1-PDB (polo-like kinase 1 - polo-box domain): Primary Screen | Serine/threonine-protein kinase PLK1 (Homo sapiens), P53350 | Plk1 PBD binding of FITC phosphopeptide, fluorescence polarization | hit rate 2.8% among 360,000 | Potency, µM, usual class: inhibitors; also: series mostly up to about 57 µM; nearly all actives have a fitted effect of over 65% in size
Target sequence (P53350 whole entry, looked up, the tested form may be a part): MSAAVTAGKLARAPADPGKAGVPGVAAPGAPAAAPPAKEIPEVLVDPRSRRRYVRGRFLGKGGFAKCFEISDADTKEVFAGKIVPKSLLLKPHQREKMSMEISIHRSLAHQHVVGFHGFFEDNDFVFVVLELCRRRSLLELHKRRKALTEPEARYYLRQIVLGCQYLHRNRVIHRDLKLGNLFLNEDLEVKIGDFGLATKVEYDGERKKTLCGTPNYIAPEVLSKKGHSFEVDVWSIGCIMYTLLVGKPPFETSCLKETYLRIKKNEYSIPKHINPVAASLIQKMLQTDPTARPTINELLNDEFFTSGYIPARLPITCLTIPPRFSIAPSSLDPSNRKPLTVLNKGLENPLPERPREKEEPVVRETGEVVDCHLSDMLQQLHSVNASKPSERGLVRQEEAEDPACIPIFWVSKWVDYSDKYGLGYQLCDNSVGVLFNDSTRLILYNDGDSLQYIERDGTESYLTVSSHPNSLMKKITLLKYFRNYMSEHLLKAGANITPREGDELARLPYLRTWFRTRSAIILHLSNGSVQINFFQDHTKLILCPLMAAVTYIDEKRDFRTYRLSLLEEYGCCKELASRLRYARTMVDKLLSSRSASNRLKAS
JMJD2A Tudor inh: qHTS Assay for Inhibitors of JMJD2A-Tudor Domain | Potency, µM (highest dose often 114 µM), usual class: inhibitors | hit rate 4.4% among 390,000 | Lysine-specific demethylase 4A (Homo sapiens), O75164 | AlphaScreen JMJD2A-Tudor / H3K4me3 peptide binding; also: nearly all actives have a fitted effect of over 50% in size
HP1b binding inh: HTS for Inhibitors of HP1-beta Chromodomain Interactions with Methylated Histone Tails; Chromobox protein homolog 1 (Homo sapiens), P83916; AlphaScreen HP1-beta / biotin-H3K9me3 peptide binding; Potency, µM (highest dose often 114 µM), usual class: inhibitors; hit rate 0.56% among 390,000; AID 540317, 2011; also: nearly all actives have a fitted effect of over 70% in size
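HP1-beta protein (50 nM final) preincubated 30 min at room temperature with biotinylated H3(1-18)K9me3 peptide (50 nM) in PBS pH 7.4, 0.01% Tween-20, then compound added for 30 min. AlphaScreen streptavidin donor/nickel chelate acceptor beads (10 ug/mL final), 30 min dark, luminescence read.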
Of the large screens only hits and unclear results are named; the others gave an inactive call. Unless noted, calls follow the shape of the dose curve; as a rule, active = well fitted curve in the direction sought with a large enough effect; inconclusive = small, poorly fitted or top-dose-only effect, or another doubt; inactive = no such curve, though single readings can be large; an effect the other way counts as inactive or inconclusive.

Cc1ccc(/C=C/C(=O)N2CCN(c3ccc(F)cc3)CC2)o1	BAZ2B block inconclusive, G9a block inconclusive
COc1ccc(NC(=O)C(OC(=O)CNC(=O)c2ccccc2)c2ccccc2)c(C)c1 (stereo not given)	none (no result: PI5P4Ka inh, BAZ2B block, G9a block, PLK1 PBD inh, HP1b binding inh)
C#CCOCCOCCOCCNc1nc(N2CCN(C(=O)CCCCCCCCCCNC(=O)Cn3cc(C[C@@H](C)O)nn3)CC2)nc(N2CCN(C(=O)CCCCCCCCCCNC(=O)[C@H](CCCCN)n3cc(CCCC(=O)O)nn3)CC2)n1	JMJD2A Tudor inh inconclusive
COc1c(C)cccc1C(=O)NC(=S)Nc1ccccc1N1CCCC1	BAZ2B block inconclusive, G9a block 32µM, JMJD2A Tudor inh 50µM
CCN1CCN(c2ccc(NC(=O)c3cc(S(=O)(=O)N4CCCC4)ccc3Cl)cc2)CC1	G9a block inconclusive, JMJD2A Tudor inh inconclusive
Cc1ccc(NC(=O)CCn2cnc3ccccc3c2=O)cc1Cl	none
CCc1nnc(SCc2cccc(Cl)c2)c2cc3sccc3n12	none (no result: PI5P4Ka inh, PLK1 PBD inh)
O=C(CSc1nc2ccccc2c(=O)n1-c1ccc(F)cc1)Nc1ccc(N2CCOCC2)cc1	G9a block 45µM
O=C(N/N=C/C=C/c1ccco1)c1cccnc1	G9a block 8.9µM (no result: PI5P4Ka inh)
COc1cc(CNCc2ccccn2)ccc1OCC(=O)NC(C)(C)C	BAZ2B block 50µM, JMJD2A Tudor inh inconclusive
COc1ccccc1C(=O)N1c2ccccc2C(C)(c2ccc(Cl)cc2)CC1(C)C (stereo not given)	BAZ2B block inconclusive (no result: PI5P4Ka inh, PLK1 PBD inh)
Cc1cc(C)c(C)c(S(=O)(=O)N2C(=S)NC(=O)C2CC(C)C)c1C (stereo not given)	BAZ2B block inconclusive, G9a block inconclusive
O=C(c1ccc(Cl)cc1)c1c[nH]c(C(=O)NNc2ccccc2)c1	G9a block 20µM
O=C(CSc1nnc(-c2ccccn2)n1-c1ccc(Cl)cc1)Nc1ccc2c(c1)OCO2	BAZ2B block inconclusive, G9a block 14.1µM (no result: PI5P4Ka inh)
COc1cc(CN2CCNC(=O)C2CC(=O)NCCCN2CCOCC2)cc(OC)c1 (stereo not given)	G9a block inconclusive
CCN(C(=O)COC(=O)C1CCN(S(=O)(=O)c2cccs2)CC1)c1ccccc1	none
CN=c1scc(C)n1/N=C/c1ccc2c(c1)OCO2	BAZ2B block 40µM, G9a block inconclusive, JMJD2A Tudor inh inconclusive
CCCCCC1(C)NC(=S)N(c2ccccc2)N1 (stereo not given)	BAZ2B block inconclusive, G9a block inconclusive, JMJD2A Tudor inh 50µM
CNC(=O)c1cc(C(=O)c2ccc(Cl)cc2)c[nH]1	BAZ2B block inconclusive
COc1ccc(CCNC(=S)NC(=O)c2ccc(Br)cc2)cc1OC	BAZ2B block 32µM
COc1ccc2[nH]c3c(=O)n(Cc4ccc(C(=O)N5CCCC5)cc4)c(=S)[nH]c3c2c1	G9a block 7.9µM, PLK1 PBD inh 24µM, JMJD2A Tudor inh 6.3µM, HP1b binding inh inconclusive
COC(=O)c1ccc2c(=O)n(-c3ccccc3)c(SCN3C(=O)c4ccccc4C3=O)nc2c1	G9a block 28.2µM
O=C(OCC#CCSc1nnc(-c2ccc([N+](=O)[O-])cc2)o1)c1cccs1	BAZ2B block inconclusive, G9a block 31.6µM, JMJD2A Tudor inh inconclusive
CCCCn1c(N)c(N(CC(C)C)C(=O)c2ccco2)c(=O)[nH]c1=O	G9a block 50µM
CC1=CC(C)C2COC(c3ccc[n+](C)c3)C1C2C (stereo not given)	G9a block 7.1µM
CC(C)(C)[C@H]1COC(=O)CC/C=C\C[C@@H](CC(=O)N(CCO)Cc2ccccc2)C(=O)N1	none (no result: BAZ2B block, G9a block)
COc1ccc(C2Nc3ccccc3C(=O)N2Cc2ccncc2)cc1COc1ccc(NC(C)=O)cc1 (stereo not given)	JMJD2A Tudor inh 79µM (no result: PI5P4Ka inh, BAZ2B block, G9a block, PLK1 PBD inh, HP1b binding inh)

Screening results: PubChem BioAssay, National Center for Advancing Translational Sciences (NCATS)
